This note sets out measurements from PubChem BioAssay (EPA / NIEHS).

A structure can be active in one record and inactive in another. The source made the active and inactive calls. The calls were made as follows: active = hit-call score of the fitted dose curve at least 0.9, where 1 is the maximum; inactive = score below 0.9.

This test can be described thus: ATG_GLI_CIS: Attagene CIS-FACTORIAL HepG2 Assay for human Zinc Finger Protein GLI1 (AID 2282945). Particulars: HepG2, Attagene cis-factorial reporter mRNA, GLI element; actives raise or lower the signal. How it is done: ATG_CIS is a cell-based, multiplexed-readout assay that uses HepG2, a human liver cell line, with measurements taken at 24 hours after chemical dosing in a 24-well plate.ATG_GLI_CIS is one of 52 assay component(s) measured or calculated from the ATG_CIS assay. It is designed to make measurements of mRNA induction, a form of inducible reporter, as detected with fluorescence intensity signals by Reverse transcription polymerase chain reaction (RT-PCR) and Capillary electrophoresis technology.Data from the assay component ATG_GLI_CIS was analyzed into 1 assay endpoint. This assay endpoint, ATG_GLI_CIS, was analyzed with bidirectional fitting relative to DMSO as the negative control and baseline of activity. Using a type of inducible reporter, measures of mRNA for gain or loss-of-signal activity can be used to understand the reporter gene at the transcription factor-level as they relate to the gene GLI1. Furthermore, this assay endpoint can be referred to as a primary readout, because this assay has produced multiple assay endpoints where this one serves a reporter gene function. To generalize the intended target to other relatable targets, this assay endpoint is annotated to the dna binding intended target family, where the subfamily is zinc finger.
Human liver HepG2 cells are transiently transfected with multiple reporter transcription units (MRTUs) in 6-well plates using FuGene 6 reagent (Roche; 3 ml FuGene/1 mg DNA). The MRTU constructs are regulated by a cis-regulating element (promoter). […] A major difference between the CIS and TRANS system is that in CIS activities of endogenous TFs are measured, whereas the TRANS assay evaluates changes in activities of exogenous, chimeric NR-Gal4 proteins. […] At the end of 24 hour incubation, total RNA was isolated using TriZol reagent (Invitrogen). The isolated RNA is then reverse-transcribed using oligo(dT) primer and Mo-MLV reverse transcriptase (Invitrogen) with DNAse I (Ambion) treatment for 30 min. The one-tenth of the produced cDNA was amplified by PCR using Taq DNA polymerase (Invitrogen) and two reporter sequence-specific primers. The PCR products were fluorescently labeled by primer extension with 6-arboxyfluorescein (6-FAM) 5'-labeled reporter sequence-specific primer (2 min at 95 C, 20 s at 68 C and 10 min at 72 C) and these products were digested with 5U of HpaI (New England Biolabs) for 2h at 37 C. The fragments were purified using Qiaquick PCR columns (Qiagen), analyzed on an ABI 3130xL genetic analyzer (Applied Biosystems) with peak positions identified by using a set of X-rhodamine (ROX)-labeled MapMarker1000 molecular weight standards (BioVentures). The raw capillary electrophoresis data was processed using Attagraph software (Attagene).
As for `CCC1(c2ccc(N)cc2)CCC(=O)NC1=O` (stereo not given), the outcome was inactive.

`CC(C)(C)CC(C)(C)c1ccc(O)cc1`: the result was inactive.

For `CC(C)(c1ccccc1)c1ccc(O)c(C(C)(C)c2ccccc2)c1`, the outcome was inactive.

In the case of `CCOP(=O)(CN(CCO)CCO)OCC`, the result was inactive.

On to `COc1cccc(C=O)c1`, for which the result was inactive.

Consider `NC(=S)Nc1ccccc1`, for which the outcome was inactive.

Turning to `CC(C)OC(=O)Nc1ccccc1`, the compound was classed as inactive.

Consider `O=C(O)Cc1ccccc1`, for which the compound was called inactive.

`CCOP(=S)(OCC)SCCS(=O)(=O)CC`: the compound was called inactive.

Consider `CN(CCCC(=O)c1cccnc1)N=O`, for which the outcome was inactive.

`CCC[CH2][Sn]([Cl])([Cl])[Cl]`: the compound was called inactive.

As usually defined, the AC50 is the concentration at which the activity in the assay is half-maximal. Turning to `CC(=O)c1cc(C(C)(C)C)cc2c1CCC2(C)C`, the AC50 is 143 µM (active).

Take `COC(=O)c1sccc1S(=O)(=O)NC(=O)Nc1nc(C)nc(OC)n1`: the result was inactive.

Take `c1ccc(N=NNc2ccccc2)cc1`: the AC50 is 163 µM (active).

In the case of `O=C1C2(Cl)C3(Cl)C4(Cl)C(Cl)(Cl)C5(Cl)C3(Cl)C1(Cl)C5(Cl)C24Cl` (stereo not given), the outcome was inactive and the concentration at half-maximal activity (AC50) was 3.57 µM (active).

Regarding `CC1(C)Cc2cccc(O)c2O1`, the result was inactive.

Take `O=CC=O`: the compound was classed as inactive.

With `N#CCCO`, the outcome was inactive.

Consider `CC(C)c1cccc(C(C)C)c1O`, for which the outcome was inactive.

Turning to `COP(=O)(OC)OC`, the result was inactive.

With `O=C(NCO)NCO`, the call was inactive.

For `CCOP(OCC)OCC`, the result was inactive.

`O=P(O)(O)CN(CP(=O)(O)O)CP(=O)(O)O`: the outcome was inactive.

Turning to `CCN(CC)C(=O)Cl`, the call was inactive.

For the compound `ClCc1ccccn1`, the outcome was inactive.

In the case of `CC12CC1(C)C(=O)N(c1cc(Cl)cc(Cl)c1)C2=O` (stereo not given), the outcome was inactive.

Regarding `CC(C)C1CCC(Cc2ccc(Cl)cc2)C1(O)Cn1cncn1` (stereo not given), the outcome was inactive.

Turning to `O=C1C(Cl)=C(Cl)C(=O)c2ccccc21`, the call was inactive.

Regarding `CCNc1nc(NC(C)(C)C)nc(SC)n1`, the result was inactive.

As to `O=C(Cl)c1ccc(Cl)cc1`, the compound was called inactive.

Regarding `C1CCC(NC2CCCCC2)CC1`, the compound was called inactive.

In the case of `N#CN=C(N)N`, the compound was classed as inactive.

Consider `Nc1ncc([N+](=O)[O-])s1`, for which the result was inactive.

Turning to `O=C(O)C(F)(F)C(F)(F)C(F)(F)C(F)(F)C(F)(F)C(F)(F)C(F)(F)C(F)(F)C(F)(F)C(F)(F)F`, the AC50 is 174 µM (active) and the outcome was inactive.

`CC(C#N)CCC#N` (stereo not given): the compound was called inactive.

As to `COC(=O)Cc1ccccc1`, the result was inactive.

Turning to `CC(C)(OO)c1ccccc1`, the compound was classed as inactive.

On to `CCN1CCC2(CC1)COc1cc3c(cc12)N(C(=O)c1ccc(-c2ccc(-c4nnc(C)o4)cc2C)cc1)CC3`, for which the call was inactive.
